Most compounds without a hit are left out; they make up all but 4.5% or so of the library.
PfHsp40 yeast = compounds rescuing yeast from Plasmodium falciparum HSP40 toxicity; AID 504582; S. cerevisiae expressing PfHsp40, growth rescue, ATP luminescence; 340,000 tested, 0.68% active; growth rescue, % at 12.5 µM; in the data active = growth rescue above about 28%, passing the limit was not always enough;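 also: yeast W303a lacking pdr1 and pdr3 grown in galactose medium; growth measured after three days at 30 °C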
Mtb FBA inh = inhibits M. tuberculosis FBA enzyme. purified M. tuberculosis FBA, fluorescence read-out. inhibition, % at 1 µM. 360,000 tested, 2.3% active. AID 588726; in the data active = inhibition above about 27%;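 also: 0% = vehicle and 100% = reference inhibitor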
Target sequence (P9WQA3 whole entry, looked up): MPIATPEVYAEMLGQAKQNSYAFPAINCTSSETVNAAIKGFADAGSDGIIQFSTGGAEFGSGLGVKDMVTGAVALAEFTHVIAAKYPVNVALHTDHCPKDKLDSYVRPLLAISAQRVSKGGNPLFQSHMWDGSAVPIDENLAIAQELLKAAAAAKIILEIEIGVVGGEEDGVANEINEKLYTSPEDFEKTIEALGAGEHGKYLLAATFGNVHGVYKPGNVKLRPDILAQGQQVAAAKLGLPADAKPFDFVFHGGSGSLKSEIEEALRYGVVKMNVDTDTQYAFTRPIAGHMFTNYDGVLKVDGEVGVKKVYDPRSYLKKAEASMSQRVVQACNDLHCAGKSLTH
BJeLR lethal = kills HRASV12-expressing BJeLR cells; inhibition, % (concentration not given with the values); 300,000 tested, 0.17% active; BJeLR (HRASV12) viability, CellTiter-Glo ATP luminescence, 48 h; in the data active = inhibition above about 50%
PrP UTR inh = suppresses PrP 5' UTR mRNA reporter expression | AID 488862 | 340,000 tested, 0.35% active | cell-based PrP 5' UTR mRNA reporter, plate reader | inhibition, % (no concentration beside the values); in the data active = inhibition above about 52%; also: 0 = median of the neutral control wells
PrPC surface inh = inhibitors of human cell surface prion protein PrPC; 370,000 tested, 0.43% active; inhibition, % at 13.8 µM; AID 720596; TR-FRET read-out; P04156; in the data active = inhibition above about 24%; also: 0% = median of the test wells and 100% = reference compound wells
GDH-TPI inh = counter-screen for M. tuberculosis FBA inhibitors: GDH-TPI coupled enzymes. 360,000 tested, 1.2% active. GDH-TPI coupled enzyme counterscreen, NADH absorbance. inhibition, % at 4.8 µM. AID 588335; in the data active = inhibition above about 30%;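 also: 0% = DMSO wells and 100% = wells lacking the enzyme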
* marks the source's active call; other numbers are inactive results; nt = no result given; + = active, no number.

SMILES	PfHsp40 yeast	Mtb FBA inh	BJeLR lethal	PrP UTR inh	PrPC surface inh	GDH-TPI inh
CN(C)c1ccc(C(=O)c2ccccc2)cc1	-0.5	-3.7	9.7	-54.0	5.1	31.1*
CCN(CC)CCOc1ccc(C=NNc2nc3c([nH]2)c(=O)n(C)c(=O)n3C)cc1	-0.7	0.3	nt	-15.0	-6.6	43.9*
CCCC(=O)Nc1ccc2nn(-c3ccc(OC)cc3)nc2c1	-0.2	+	-11.1	-56.2	7.6	24.8
CCc1nn(CC(=O)NCCN2CCN(C)CC2)c(=O)c2cc3c(OC)cccc3n12	-0.7	+	-1.4	-1.5	-3.0	11.3
COc1cc(/C=N/NC(=O)c2sc(N)c(C#N)c2C)cc(Br)c1O	-0.3	-0.3	-1.9	-17.2	4.0	38.2*
Cc1cc(C)cc(-n2c(=O)c3ccccc3n(CC(=O)NCC3CCCO3)c2=O)c1 (centres undefined)	4.4	-4.2	-14.2	-14.0	9.6	-4.4
N#CC1=C2Sc3ccccc3N2CCCC1=O	-1.5	-2.4	-0.8	-37.2	3.2	34.3*
O=C(O)c1ccccc1NN=Cc1ccccc1	0.5	5.2	nt	-89.2	0.3	35.8*
CCCC(=O)N1CCC[C@]2(CC[C@@H](CCC(=O)N(CC)CC)O2)C1	nt	nt	nt	nt	-1.2	nt
Cc1ccc(S(=O)(=O)N(C)C)cc1NC(=O)COC(=O)CCC1CCCC1	-0.4	3.6	22.0	-17.4	-2.2	12.0
O[C@H](COc1cc(F)cc(F)c1)CN1CCC(C(O)(c2ccccc2)c2ccccc2)CC1	nt	nt	nt	nt	-12.3	nt
O=C(CCCl)NC1CCCCN(Cc2ccc(OC(F)(F)F)cc2)C1=O (centres undefined)	nt	nt	nt	nt	11.8	nt
COc1cccc(C(=O)Nc2sc(C(C)C)cc2C(N)=O)c1OC	604.0*	3.6	-2.5	-5.4	0.3	16.6
CSc1ccc(C2NN=C(c3ccccc3)S2)cc1 (centres undefined)	-0.5	46.1*	-1.8	16.3	1.5	6.9
CN(CC(=O)Nc1ccccc1Cl)C(=O)COC(=O)Cc1ccc(F)cc1	-0.1	10.1	-2.8	-3.0	-0.2	3.4
CC(CN1C(C)CCCC1C)OC(=O)c1ccccc1F (centres undefined)	1.4	0.6	4.2	-16.5	9.5	1.5
CNC(=O)[C@@H]1CC=C[C@@H]2CCN(c3ccccc3)C(=O)[C@@H]21	nt	nt	nt	nt	-1.2	nt
O=C1c2cccc(Cl)c2C(=O)c2c1cccc2N1CCCC1	380.5*	-3.9	4.1	5.7	-13.0	4.6
COc1ccc(C(=O)C2CCN(c3ncnc4sccc34)CC2)cc1	nt	nt	nt	nt	12.0	nt
O=c1ccc2ccccc2n1Cc1cccc(F)c1	2.8	2.0	-20.8	-12.8	-4.0	10.9
CC(=O)Nc1ccc(S(=O)(=O)Nc2ccc(Cc3ccncc3)cc2)cc1	0.0	-1.1	-2.4	-27.9	4.0	-10.4
COc1ccccc1N1CCN(C(=O)CSc2ncnc3scc(-c4ccccc4)c23)CC1	1.2	-1.2	3.5	-5.3	6.5	10.3
O=C(O)c1cccc(N/N=C/c2ccc(-c3ccccc3)cc2)c1	-2.3	6.1	6.9	-5.4	-5.0	12.3
CCOC(=O)Nc1ccc2c(COC(=O)CNS(=O)(=O)c3ccc(NC(C)=O)cc3)cc(=O)oc2c1	0.3	160.3*	1.8	-35.7	5.0	12.6
COc1cc(/C=N/NC(=O)CC#N)cc(Br)c1O	-0.8	+	-1.1	-62.1	-2.1	15.3
SMILES	PfHsp40 yeast	Mtb FBA inh	BJeLR lethal	PrP UTR inh	PrPC surface inh	GDH-TPI inh
CCCOc1ccc(CSCCNC(=S)Nc2ccccc2)cc1	215.8*	-1.2	-3.5	-15.8	12.6	-5.0
Cc1cc(=O)oc2c(CN3CCC(C)CC3)c(O)c(Cl)cc12	0.0	+	nt	-22.0	1.9	14.7
C/C(=N\Nc1ncc(Cl)cc1Cl)c1ccc(N2CCOCC2)cc1	-1.5	8.3	2.8	-9.1	-0.9	18.6
Cc1ccc(NC(=O)CC2=NC(=O)C(CC(=O)Nc3ccccc3F)S2)cc1 (centres undefined)	0.6	-3.2	8.7	-16.3	-3.9	32.5*
Cc1cccc(C)c1-n1nnnc1C1(C)CN(S(C)(=O)=O)CC(=O)N1Cc1ccc(F)cc1 (centres undefined)	nt	nt	nt	nt	4.3	nt
Cc1csc(-c2cnn(-c3ccccc3)c2NC(=O)c2ccc(C(F)(F)F)cc2)n1	46.4*	-2.1	4.9	-21.1	8.9	14.9
Cc1c(C(=O)NCc2ccccc2C(F)(F)F)sc(=O)n1Cc1ccc2c(c1)OCO2	nt	-1.1	nt	nt	-2.2	2.4
O=c1ccc2nc3ccccc3sc-2c1	nt	-3.9	nt	nt	-14.8	nt
Clc1ccccc1NN=Cc1ccccn1	nt	-0.6	nt	nt	4.0	46.9*
O=C(CSc1nc2ccccc2c(=O)[nH]1)NC1CCCCC1	nt	nt	nt	nt	13.7	nt
CC(C)c1cc(Cn2c3ccccc3c(=O)n2C(C)Cn2cc(COc3ccccc3)nn2)on1 (centres undefined)	nt	nt	nt	nt	1.2	nt
O=C1Nc2ccccc2-n2nnnc2C1N1CCN(c2ccc(C(F)(F)F)cc2[N+](=O)[O-])CC1 (centres undefined)	nt	nt	nt	nt	-0.2	nt
CN1CCc2c(sc3c2C(=O)NC(c2ccccc2)N3)C1 (centres undefined)	0.5	25.0	2.9	-35.5	-7.7	8.5
Cc1ccc2c(CN3C(=O)NC(C)(c4ccc5c(c4)OCO5)C3=O)cc(=O)oc2c1 (centres undefined)	1.8	3.4	7.6	-10.8	-4.4	17.8
O=C(Nc1ccc(Cl)c(Cl)c1)c1cccc2c1-c1ccccc1C2=O	nt	nt	nt	nt	4.5	nt
CC(=O)N1CCN(c2ccc(NC(=O)c3ccc4c(c3)OCO4)cc2)CC1	105.9*	-8.2	-4.5	-6.9	8.3	9.5
CCc1c(-c2ccc(Br)cc2)ncn1Cc1cccc(-c2ccccc2)c1	nt	nt	nt	nt	5.1	nt
CC(=O)/C(=N\Nc1ccc(C)cc1)N1CCOCC1	0.6	-1.2	-2.8	-20.4	11.6	31.1*
Brc1ccc(CSc2nnc(SCc3ccccc3)s2)cc1	nt	nt	nt	nt	-6.9	nt
O=C1CCCC/C1=C\Nc1ccc(O)cc1	-0.2	2.0	-6.8	-10.0	-16.4	33.3*
CC(c1c[nH]c2ccccc12)c1c[nH]c2ccc(Br)cc12 (centres undefined)	nt	nt	nt	nt	-5.2	nt
Cc1ccc(C(=O)NNC(=S)NC(=O)c2ccccc2)cc1	17.4	-2.7	3.3	-16.6	16.8	31.0*
CSc1nnc(-c2cccn(Cc3ccccc3)c2=O)o1	-0.9	130.7*	-3.2	-28.8	8.9	4.4
CCCCNC(=O)C(=O)NCC1CCCN1S(=O)(=O)c1cccs1 (centres undefined)	0.7	-2.4	1.3	-17.0	0.0	-6.3
O=S(=O)(Nc1nc2ccccc2nc1Cl)c1cccc(C(F)(F)F)c1	-0.6	2.0	-6.4	-31.2	5.1	4.4
